Results filed as inconclusive are left out. The source made the active and inactive calls. Calls come from the whole dose curve; as a rule, active = well fitted inhibition curve with a large enough effect; inconclusive = small, poorly fitted or top-dose-only effect; inactive = flat fitted curve, though single readings scatter.
Columns and labels:
Experiment in all cases: qHTS profiling for inhibitors of Plasmodium falciparum proliferation (AID 504749); note: nearly all actives have a fitted effect of over 60% in size
Conditions in all cases: P. falciparum in erythrocytes, SYBR Green DNA, 72 h; series mostly up to 28.7 µM
CP297 = tested on: CP297
How it was run: (§1)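 SYBR Green fluorescence (ex 485 nm, em 535 nm) reports parasite DNA after 72 h compound exposure of infected red cells at 0.3% parasitemia, 2.5% hematocrit; signal normalized to 0.29 uM artemisinin and vehicle wells.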

CP315 = tested on: CP315
How it was run: as §1

CP329 = tested on: CP329
How it was run: as §1

DFO2036 = tested on: DFO2036
How it was run: as §1

DIV30 = tested on: DIV30
How it was run: as §1

Dd2 = tested on: Dd2
How it was run: as §1

ECU = tested on: ECU
How it was run: as §1

JCK = tested on: JCK
How it was run: as §1

N140 = tested on: N140
How it was run: as §1

CP286 = tested on: CP286
How it was run: as §1

CP335 = tested on: CP335
How it was run: as §1

DIV14 = tested on: DIV14
How it was run: as §1

DIV17 = tested on: DIV17
How it was run: as §1

GB4 = tested on: GB4
How it was run: as §1

HB3 = tested on: HB3
How it was run: as §1

ICS = tested on: ICS
How it was run: as §1

FAB9 = tested on: FAB9
How it was run: as §1

CP291 = tested on: CP291
How it was run: as §1

CP325 = tested on: CP325
How it was run: as §1

CP305 = tested on: CP305
How it was run: as §1

Measured: Potency
Potency is the fitted concentration of half-maximal effect.

C[N+]1(C)CCC(=C(c2ccccc2)c2ccccc2)CC1
inactive: CP297 | CP315 | CP329 | DFO2036 | DIV30 | Dd2 | ECU | JCK | N140

CN1CCc2cccc3c2[C@H]1Cc1ccc(O)c(O)c1-3
inactive: Dd2
active: CP286 6.31 µM | CP335 3.79 µM | DIV14 7.57 µM | DIV17 7.57 µM | GB4 7.57 µM | HB3 11.2 µM | ICS 2.82 µM | N140 10 µM

CN(C)CCOC(c1ccc(Cl)cc1)c1ccccn1 (configuration not stated)
active: Dd2 4.47 µM
inactive: CP315 | CP329 | DFO2036 | ECU | FAB9 | HB3

COc1ccc(C(Cl)=C(c2ccc(OC)cc2)c2ccc(OC)cc2)cc1
inactive: CP291 | CP297 | CP315 | CP325 | CP329 | DIV17 | DIV30 | GB4
active: DFO2036 17.8 µM | ECU 2.24 µM | N140 15.8 µM

CN1CCC(OC(c2ccccc2)c2ccccc2)CC1
inactive: CP297 | CP315 | ECU | FAB9 | HB3 | JCK
active: Dd2 3.98 µM

CN1CCN(c2cc3c(cc2F)c(=O)c(C(=O)O)cn3-c2ccc(F)cc2)CC1
inactive: CP297 | CP315 | CP325 | CP329 | DIV14 | DIV17 | DIV30 | ECU | FAB9 | HB3 | JCK

Oc1c(Cl)cc(Cl)c(Cl)c1Cc1c(O)c(Cl)cc(Cl)c1Cl
inactive: FAB9
active: CP315 6.75 µM | CP329 13.5 µM | DIV14 10.7 µM | DIV17 12 µM | DIV30 13.5 µM | Dd2 12.6 µM | ECU 12.6 µM | GB4 15.1 µM | ICS 7.08 µM

O=[N+]([O-])c1cccc(S(=O)(=O)NCCNS(=O)(=O)c2cccc([N+](=O)[O-])c2)c1
not listed: ECU | CP286 | CP335 | DIV14 | DIV17 | GB4 | ICS | CP305
inactive: all other assays above

NC1CCN(c2nc3c(cc2F)c(=O)c(C(=O)O)cn3-c2ccc(F)cc2F)C1 (configuration not stated)
inactive: CP315 | DIV14 | DIV17 | DIV30 | FAB9 | JCK

CN1CCN(c2c(F)cc3c(=O)c(C(=O)O)cn4c3c2SCC4)CC1
active: Dd2 10 µM
inactive: CP315 | CP329 | DIV14 | DIV17 | DIV30 | FAB9 | GB4 | HB3 | JCK

O=S(c1cc(Cl)cc(Cl)c1O)c1cc(Cl)cc(Cl)c1O
active: FAB9 0.0224 µM | HB3 0.0032 µM
inactive: CP286 | ICS

CC(C)(C)NC[C@H](O)COc1nsnc1N1CCOCC1
inactive: CP315
active: CP291 13.5 µM | CP305 15.1 µM | CP335 8.49 µM | DFO2036 6.31 µM | DIV14 3.38 µM | DIV17 3.38 µM | Dd2 5.62 µM | ECU 7.94 µM | GB4 7.57 µM | HB3 3.55 µM | ICS 1.26 µM | N140 3.98 µM

COc1ccccc1N1CCN(CCCCNC(=O)c2ccc(-c3ccc(C(C)=O)cc3)cc2)CC1
active: ICS 14.1 µM
not listed: CP286
inactive: all other assays above

O=C(O)CCc1nc2ccccc2[nH]1
active: Dd2 0.0007 µM | HB3 0.0089 µM
inactive: ICS

CN(Cc1ccc(C(C)(C)C)cc1)Cc1cccc2ccccc12
not listed: Dd2 | CP286 | CP335 | DIV14 | HB3 | ICS
inactive: all other assays above

CC(C)[N+](C)(C)CC(O)COc1cccc2ccccc12 (configuration not stated)
active: CP335 9.53 µM | FAB9 7.94 µM
inactive: CP329 | DIV14 | DIV30 | JCK | N140

From PubChem BioAssay (NCATS)
